# Screens (PubChem BioAssay)
# Rows were chosen to be rich in hits. Some 1.7% of all compounds tested hit in one or more screens of this group.
# Vif imaging: HIV Vif self-association inhibitors, primary screen, imaging, HEK293T, single point | inhibition, % at 7.49 µM | actives 0.35% (n = 340,000) | HEK293T cells, Vif self-association by quenched fluorescence, 24 h | AID 602346, 2012; in the data active = inhibition above about 50%, passing the limit was not always enough
# CFTR F508del cor: F508del CFTR correction, initial screen, CFBE line, single point | activity (quench increase), % at 7.58 µM | AID 720511, 2013 | actives 0.36% (n = 350,000) | CFBE cells, YFP halide quenching; stimulated with forskolin plus potentiator P3; % fluorescence drop versus neutral controls;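 active = mean added fluorescence quench of at least 8% versus neutral control, with both replicates also reaching 8%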;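 note: cells transiently co-express mutant CFTR-F508del with the halide-sensitive YFP; corrector assay measuring rescue of mutant channel to the surface after 24 h compound exposure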
# FGF22 binding: binders of human FGF22 protein, primary screen, FGF22 synaptogenesis inhibitor project, biophysical, thermal shift, single point; Fibroblast growth factor 22 (Homo sapiens), Q9HCT0; activity (Tm shift, normalised), % at 9.99 µM; recombinant FGF22 thermal shift, SYPRO orange fluorescence; percent of sucrose octasulfate shift, DMSO zero; actives 1.5% (n = 340,000);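 active = mean Tm shift, scaled 0 neutral to 100 positive control, at about 1.3% or above, every replicate too, limit read from the data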
# Target sequence (Q9HCT0 whole entry, looked up): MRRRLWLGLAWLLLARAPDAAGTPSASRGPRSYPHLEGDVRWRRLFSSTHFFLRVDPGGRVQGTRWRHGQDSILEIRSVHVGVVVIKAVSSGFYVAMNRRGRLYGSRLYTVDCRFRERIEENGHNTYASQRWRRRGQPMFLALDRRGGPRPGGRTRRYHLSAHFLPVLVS
# Numbers stand for hits; i = inactive; nt = no result shown; ! = not confirmed by another sample.
SMILES,Vif imaging,CFTR F508del cor,FGF22 binding
C[C@@H]1CN([C@@H](C)CO)C(=O)c2cccc(NS(=O)(=O)c3cccs3)c2O[C@H]1CN(C)S(=O)(=O)c1cn(C)cn1,nt,i,i
CCCCCC1(C(=O)OCC)CC(CSC(=N)N)OC1=O (stereo not drawn),i,i,44
N#CCCN1CCN(C2=NC(=O)/C(=C\c3cccs3)S2)CC1,i,i,44.1
CN(C(=O)c1ccccc1C(=O)OCC(=O)NCc1ccccc1)C1CCCCC1,i,i,i
COc1cccc(S(=O)(=O)N[C@H]2CC[C@H](CC(=O)NCc3ccccc3)O[C@@H]2CO)c1,nt,i,i
C[C@@H]1CCCCO[C@H](CN(C)S(=O)(=O)c2cn(C)cn2)[C@@H](C)CN([C@@H](C)CO)C(=O)c2cc(NC(=O)Nc3ccc(F)cc3)ccc2O1,nt,i,nt
C[C@H](CO)N1C[C@H](C)[C@@H](CN(C)C(=O)Nc2ccc(F)cc2)OCCCC[C@H](C)Oc2ccc(NC(=O)Nc3ccc(C(F)(F)F)cc3)cc2C1=O,nt,i,1.2
Nc1ccn([C@@H]2O[C@H](CO)[C@@H](O)[C@@H]2O)c(=O)n1,i,19,i
CCCCc1ccc(NC(=S)N2CCN(c3ccccn3)CC2)cc1,i,i,i
COc1ccccc1C(=O)NC(=O)CSc1cccc[n+]1[O-],i,i,43.6
COc1ccc(Oc2ncnc3sccc23)cc1,i,i,i
CCCn1c2ccccc2c2nc3ccccc3nc21,i,nt,nt
C[C@@H]1CCCCO[C@@H](CN(C)C(=O)C2CCCCC2)[C@@H](C)CN([C@H](C)CO)C(=O)c2cc(NC(=O)C3CCCCC3)ccc2O1,nt,i,i
COc1cccc(-c2ccc([C@H]3[C@@H](CO)N4CCCCN(C(=O)NC(C)C)C[C@H]34)cc2)c1,nt,i,i
O=C1N=C(N2CCOCC2)S/C1=C\c1cccs1,i,i,i
O=S(=O)(c1ccc(OCC2CO2)cc1)c1ccc(OCC2CO2)cc1 (stereo not drawn),nt,i,43
CC(C)(C)c1ccc(C(CC(=O)O)NC(=O)c2ccccc2F)cc1 (stereo not drawn),i,i,43
Cc1noc(C)c1S(=O)(=O)Nc1cccc2c1O[C@H](CN(C)Cc1ccncc1)[C@H](C)CN([C@@H](C)CO)C2=O,nt,i,i
CCCN1C[C@@H](C)[C@H](OC)CN(C)C(=O)c2cc(NC(=O)Nc3cccc(OC)c3)ccc2OC[C@@H]1C,nt,i,nt
COc1cccc(CC(=O)Nc2cc(S(=O)(=O)N3CCOCC3)ccc2N2CCN(C)CC2)c1,i,i,i
COc1ccc2c3c(n(C)c2c1)[C@H](CO)N(CC1CC1)CC31CCN(C(=O)Nc2c(C)noc2C)CC1,nt,i,i
O=C(/C=C/c1ccc(Br)cc1)c1ccc(NC(=O)c2ccco2)cc1,i,nt,nt
C[C@H](CO)N1C[C@H](C)[C@H](CN(C)C(=O)C2CCCCC2)OCCCC[C@H](C)Oc2ccc(NC(=O)Nc3ccc(C(F)(F)F)cc3)cc2C1=O,nt,i,i
C[C@@H]1CN([C@H](C)CO)C(=O)c2cc(NS(=O)(=O)c3ccc(Cl)cc3)ccc2O[C@@H]1CN(C)C(=O)Nc1ccccc1,nt,i,i
CC(=O)[C@@]1(O)CC[C@H]2[C@@H]3CCC4=CC(=O)CC[C@]4(C)[C@H]3[C@@H](O)C[C@@]21C,i,i,i
SMILES,Vif imaging,CFTR F508del cor,FGF22 binding
CCC1CCCCN1C(=O)CCc1nnc(C2CCCCC2)o1 (stereo not drawn),i,i,43.0
O=C(C[C@H]1C[C@@H]2c3cc(NC(=O)C4CCC4)ccc3O[C@@H]2[C@H](CO)O1)NCc1ccc(-c2ccccc2)cc1,nt,i,i
C/C=C/c1ccc([C@@H]2[C@@H](CO)N(C(=O)CN3CCOCC3)[C@H]2C#N)cc1,nt,i,i
CCc1ccc(NC(=O)C(=O)NCC(O)c2ccccc2)cc1 (stereo not drawn),i,i,43.1
COc1cc(NC(=O)c2ccnc(N)c2)cc(C(=O)Nc2cccc(C(F)(F)F)c2)c1,i,i,i
COc1cc(-c2nc(-c3cccc(C)c3)no2)cc(OC)c1OC,i,nt,nt
COc1ccc(NC(=O)COC(=O)c2cccc(S(=O)(=O)N(C)C)c2)cc1,i,i,43
O=C(COC(=O)C1=COCCO1)NC1CCCCCCC1,i,i,i
O=C(c1ccccc1F)N1C[C@@H]2[C@H](c3ccccc31)[C@@H](CO)N2C(=O)c1ccccc1,nt,i,i
Cc1ccc(N=C2NC(=O)/C(=C/c3cccn3C)S2)c(C)c1,i,i,i
